For assay [1], the target named is Dual specificity protein kinase CLK3 (Homo sapiens) (UniProt P49761). The conditions noted are these: at 1 µM.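 Also: each value is the mean inhibition of CLK3.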
The target of assay [2] is Dual specificity tyrosine-phosphorylation-regulated kinase 1A (Homo sapiens) (UniProt Q13627). To be noted: at 0.1 µM.
For assay [3] the target is unchanged. To be noted: at 1 µM.
In assay [4] the target is Dual specificity tyrosine-phosphorylation-regulated kinase 1B (Homo sapiens) (UniProt Q9Y463). To be noted: at 0.1 µM.
Dual specificity tyrosine-phosphorylation-regulated kinase 1B (Homo sapiens), sequence (Q9Y463 whole entry, looked up): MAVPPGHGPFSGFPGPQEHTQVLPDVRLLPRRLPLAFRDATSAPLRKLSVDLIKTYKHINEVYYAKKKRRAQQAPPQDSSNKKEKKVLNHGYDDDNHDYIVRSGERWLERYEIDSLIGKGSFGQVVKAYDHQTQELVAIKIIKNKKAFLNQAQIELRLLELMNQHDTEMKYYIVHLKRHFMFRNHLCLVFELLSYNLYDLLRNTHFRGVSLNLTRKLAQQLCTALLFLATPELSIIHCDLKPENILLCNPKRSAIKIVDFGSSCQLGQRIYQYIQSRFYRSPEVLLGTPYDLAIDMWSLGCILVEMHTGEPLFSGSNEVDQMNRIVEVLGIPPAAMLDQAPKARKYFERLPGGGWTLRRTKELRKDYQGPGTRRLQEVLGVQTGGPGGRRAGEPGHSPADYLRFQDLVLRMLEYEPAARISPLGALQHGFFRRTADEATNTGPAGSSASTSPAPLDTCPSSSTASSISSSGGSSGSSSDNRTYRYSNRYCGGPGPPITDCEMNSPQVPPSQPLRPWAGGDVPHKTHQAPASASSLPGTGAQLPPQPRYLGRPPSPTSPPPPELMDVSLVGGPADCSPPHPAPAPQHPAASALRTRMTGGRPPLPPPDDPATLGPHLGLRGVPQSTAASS
Assay [5] shares this target. The conditions noted are these: at 1 µM.
Assay [6] deals with T1, Dual specificity tyrosine-phosphorylation-regulated kinase 2 (Homo sapiens) (UniProt Q92630).
T1 sequence (whole entry): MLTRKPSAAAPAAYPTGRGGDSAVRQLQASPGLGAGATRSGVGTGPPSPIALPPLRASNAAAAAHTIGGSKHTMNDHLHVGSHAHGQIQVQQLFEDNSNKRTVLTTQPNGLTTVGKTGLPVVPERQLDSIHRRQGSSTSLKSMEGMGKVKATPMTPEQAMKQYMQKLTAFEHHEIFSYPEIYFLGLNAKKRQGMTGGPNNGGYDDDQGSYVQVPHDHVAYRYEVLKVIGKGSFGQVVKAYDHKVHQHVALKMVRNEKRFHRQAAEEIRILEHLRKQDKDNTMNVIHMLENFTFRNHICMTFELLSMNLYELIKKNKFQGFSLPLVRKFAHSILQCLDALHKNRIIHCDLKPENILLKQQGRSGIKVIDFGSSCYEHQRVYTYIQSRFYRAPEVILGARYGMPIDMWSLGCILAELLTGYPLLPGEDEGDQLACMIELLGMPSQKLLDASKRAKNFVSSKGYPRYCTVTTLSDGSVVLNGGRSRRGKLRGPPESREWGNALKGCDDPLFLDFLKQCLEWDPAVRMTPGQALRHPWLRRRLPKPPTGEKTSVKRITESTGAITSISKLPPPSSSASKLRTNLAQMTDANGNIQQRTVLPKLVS
The conditions noted are these: at 0.1 µM.

Assay [7] has as its target T1, Dual specificity tyrosine-phosphorylation-regulated kinase 2 (Homo sapiens). To be noted: at 1 µM.
Assay [8] deals with Glycogen synthase kinase-3 alpha (Homo sapiens) (UniProt P49840). The conditions noted are these: at 0.1 µM.
Glycogen synthase kinase-3 alpha (Homo sapiens), sequence (P49840 2-483 limits assumed): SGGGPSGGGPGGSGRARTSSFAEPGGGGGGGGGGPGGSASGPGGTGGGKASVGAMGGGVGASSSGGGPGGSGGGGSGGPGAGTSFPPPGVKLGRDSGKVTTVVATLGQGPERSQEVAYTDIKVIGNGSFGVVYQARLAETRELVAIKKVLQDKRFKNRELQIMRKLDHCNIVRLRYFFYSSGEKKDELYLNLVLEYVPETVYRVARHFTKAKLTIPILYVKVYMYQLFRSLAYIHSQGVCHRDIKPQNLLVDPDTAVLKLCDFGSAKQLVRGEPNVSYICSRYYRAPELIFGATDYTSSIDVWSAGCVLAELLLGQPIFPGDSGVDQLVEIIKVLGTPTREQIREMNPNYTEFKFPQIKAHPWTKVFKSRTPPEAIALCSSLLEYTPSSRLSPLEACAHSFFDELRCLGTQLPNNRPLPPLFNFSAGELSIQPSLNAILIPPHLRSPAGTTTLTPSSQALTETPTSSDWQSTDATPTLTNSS
Assay [9] has the same target. The conditions noted are these: at 1 µM.
For assay [10], the target named is Glycogen synthase kinase-3 beta (Homo sapiens) (UniProt P49841). To be noted: at 0.1 µM.
Glycogen synthase kinase-3 beta (Homo sapiens), sequence (P49841 whole entry, looked up): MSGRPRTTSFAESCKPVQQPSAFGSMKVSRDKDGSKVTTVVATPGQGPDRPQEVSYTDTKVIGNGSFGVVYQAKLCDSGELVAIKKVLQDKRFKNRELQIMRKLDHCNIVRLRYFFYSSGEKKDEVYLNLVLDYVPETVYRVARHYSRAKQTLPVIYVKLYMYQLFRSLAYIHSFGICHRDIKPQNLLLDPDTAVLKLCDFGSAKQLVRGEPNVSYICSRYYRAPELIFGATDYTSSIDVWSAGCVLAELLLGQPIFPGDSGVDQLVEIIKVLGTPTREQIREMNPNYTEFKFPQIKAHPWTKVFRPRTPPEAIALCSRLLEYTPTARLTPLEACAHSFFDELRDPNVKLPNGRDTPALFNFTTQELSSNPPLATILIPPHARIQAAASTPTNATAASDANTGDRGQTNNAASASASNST
Assay [11] has the same target. To be noted: at 1 µM.
Assay [12] deals with Homeodomain-interacting protein kinase 1 (Homo sapiens) (UniProt Q86Z02). The conditions noted are these: at 0.1 µM.
Homeodomain-interacting protein kinase 1 (Homo sapiens), sequence (Q86Z02 whole entry, looked up): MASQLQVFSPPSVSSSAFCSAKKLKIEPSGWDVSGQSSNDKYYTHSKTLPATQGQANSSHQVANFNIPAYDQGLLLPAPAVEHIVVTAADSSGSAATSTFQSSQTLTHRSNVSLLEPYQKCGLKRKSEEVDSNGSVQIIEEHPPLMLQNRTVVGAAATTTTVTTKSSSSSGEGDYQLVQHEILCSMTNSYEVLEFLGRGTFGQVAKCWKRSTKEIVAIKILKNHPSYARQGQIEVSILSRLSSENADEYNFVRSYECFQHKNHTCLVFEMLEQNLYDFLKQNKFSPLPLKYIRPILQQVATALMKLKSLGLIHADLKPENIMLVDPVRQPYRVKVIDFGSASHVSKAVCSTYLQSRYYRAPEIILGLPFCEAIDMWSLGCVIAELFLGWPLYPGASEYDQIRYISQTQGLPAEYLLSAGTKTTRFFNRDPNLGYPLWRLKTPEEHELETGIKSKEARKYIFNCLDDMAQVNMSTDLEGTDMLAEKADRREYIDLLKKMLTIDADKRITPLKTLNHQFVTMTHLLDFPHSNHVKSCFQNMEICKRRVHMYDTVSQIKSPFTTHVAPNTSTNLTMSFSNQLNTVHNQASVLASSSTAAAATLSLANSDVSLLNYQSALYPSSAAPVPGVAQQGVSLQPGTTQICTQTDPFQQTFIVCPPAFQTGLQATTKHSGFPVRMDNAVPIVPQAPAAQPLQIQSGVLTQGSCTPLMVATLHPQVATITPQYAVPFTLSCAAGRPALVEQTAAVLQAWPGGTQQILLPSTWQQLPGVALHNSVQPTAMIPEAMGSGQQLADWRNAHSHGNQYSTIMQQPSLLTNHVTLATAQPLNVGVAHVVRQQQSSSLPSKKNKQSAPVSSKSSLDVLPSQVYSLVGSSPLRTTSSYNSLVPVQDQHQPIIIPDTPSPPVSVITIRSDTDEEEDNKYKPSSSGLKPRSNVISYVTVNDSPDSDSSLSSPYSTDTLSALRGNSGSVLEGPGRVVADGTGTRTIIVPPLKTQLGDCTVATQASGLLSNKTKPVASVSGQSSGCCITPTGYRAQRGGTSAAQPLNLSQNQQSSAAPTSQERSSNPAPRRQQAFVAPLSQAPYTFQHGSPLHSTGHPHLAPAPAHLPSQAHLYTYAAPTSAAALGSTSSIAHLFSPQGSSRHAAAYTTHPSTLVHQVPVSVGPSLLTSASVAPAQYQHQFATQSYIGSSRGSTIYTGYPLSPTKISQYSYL
Assay [13] has the same target. To be noted: at 1 µM.
For assay [14], the target named is T2, Homeodomain-interacting protein kinase 4 (Homo sapiens) (UniProt Q8NE63).
T2 sequence (whole entry): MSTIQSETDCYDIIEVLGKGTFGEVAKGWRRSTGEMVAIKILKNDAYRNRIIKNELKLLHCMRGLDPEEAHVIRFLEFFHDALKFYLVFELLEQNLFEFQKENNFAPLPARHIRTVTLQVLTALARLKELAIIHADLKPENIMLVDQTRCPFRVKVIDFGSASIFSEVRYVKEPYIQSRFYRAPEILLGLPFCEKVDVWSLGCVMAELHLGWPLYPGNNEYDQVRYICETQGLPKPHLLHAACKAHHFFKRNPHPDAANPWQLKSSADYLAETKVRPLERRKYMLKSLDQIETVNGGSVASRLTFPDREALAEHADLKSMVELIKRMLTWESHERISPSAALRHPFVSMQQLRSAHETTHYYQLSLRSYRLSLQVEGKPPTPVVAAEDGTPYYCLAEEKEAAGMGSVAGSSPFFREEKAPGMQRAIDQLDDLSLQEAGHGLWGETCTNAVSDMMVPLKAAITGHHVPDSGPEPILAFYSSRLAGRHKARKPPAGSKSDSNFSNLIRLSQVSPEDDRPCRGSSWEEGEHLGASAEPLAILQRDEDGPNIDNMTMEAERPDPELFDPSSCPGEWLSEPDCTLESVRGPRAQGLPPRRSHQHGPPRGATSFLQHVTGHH
The conditions noted are these: at 0.1 µM.

Assay [15] concerns the target T2, Homeodomain-interacting protein kinase 4 (Homo sapiens). To be noted: at 1 µM.
Assay [16] deals with Mitogen-activated protein kinase 9 (Homo sapiens) (UniProt P45984). The conditions noted are these: at 0.1 µM.
Mitogen-activated protein kinase 9 (Homo sapiens), sequence (P45984 whole entry, looked up): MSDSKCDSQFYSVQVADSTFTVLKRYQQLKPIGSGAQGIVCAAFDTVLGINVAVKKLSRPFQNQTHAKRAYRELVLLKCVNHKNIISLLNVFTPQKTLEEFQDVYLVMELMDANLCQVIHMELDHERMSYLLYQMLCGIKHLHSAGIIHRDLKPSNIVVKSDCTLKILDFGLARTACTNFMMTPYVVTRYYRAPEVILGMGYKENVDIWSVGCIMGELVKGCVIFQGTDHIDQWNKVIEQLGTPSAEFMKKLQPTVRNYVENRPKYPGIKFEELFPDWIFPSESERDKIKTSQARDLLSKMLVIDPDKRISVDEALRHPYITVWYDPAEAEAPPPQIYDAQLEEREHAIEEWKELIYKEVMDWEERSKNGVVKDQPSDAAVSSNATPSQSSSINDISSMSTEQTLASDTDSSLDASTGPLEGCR
Assay [17] has the same target. To be noted: at 1 µM.
The target of assay [18] is Mitogen-activated protein kinase 1 (Homo sapiens) (UniProt P28482). The conditions noted are these: at 0.1 µM.
Mitogen-activated protein kinase 1 (Homo sapiens), sequence (P28482 whole entry): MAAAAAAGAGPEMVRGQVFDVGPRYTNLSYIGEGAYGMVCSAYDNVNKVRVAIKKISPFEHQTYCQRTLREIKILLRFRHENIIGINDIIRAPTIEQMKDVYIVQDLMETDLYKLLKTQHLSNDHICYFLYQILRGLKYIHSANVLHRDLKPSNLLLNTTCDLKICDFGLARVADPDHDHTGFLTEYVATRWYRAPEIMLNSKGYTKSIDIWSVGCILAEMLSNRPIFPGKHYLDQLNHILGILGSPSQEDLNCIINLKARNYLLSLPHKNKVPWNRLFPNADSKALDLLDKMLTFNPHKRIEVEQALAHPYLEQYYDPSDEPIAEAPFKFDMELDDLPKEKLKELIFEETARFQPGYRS
The target is the same in assay [19]. The conditions noted are these: at 1 µM.
In assay [20] the target is Mitogen-activated protein kinase 3 (Homo sapiens) (UniProt P27361). To be noted: at 0.1 µM.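 Also: each value is a mean inhibition figure.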
Mitogen-activated protein kinase 3 (Homo sapiens), sequence (P27361 whole entry): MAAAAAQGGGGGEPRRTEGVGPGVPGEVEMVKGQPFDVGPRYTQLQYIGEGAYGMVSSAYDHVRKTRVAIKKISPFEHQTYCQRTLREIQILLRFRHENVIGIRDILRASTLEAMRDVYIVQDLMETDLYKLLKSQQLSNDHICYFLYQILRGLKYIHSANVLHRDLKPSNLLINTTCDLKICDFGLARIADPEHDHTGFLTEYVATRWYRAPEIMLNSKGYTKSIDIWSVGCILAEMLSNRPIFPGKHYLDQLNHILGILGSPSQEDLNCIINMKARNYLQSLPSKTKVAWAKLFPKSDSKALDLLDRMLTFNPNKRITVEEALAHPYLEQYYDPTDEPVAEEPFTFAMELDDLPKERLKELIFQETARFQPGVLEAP

As usually defined, the inhibition is the drop in the measured response relative to a control, in per cent.

Dual specificity protein kinase CLK3 (Homo sapiens), sequence (P49761 whole entry, looked up): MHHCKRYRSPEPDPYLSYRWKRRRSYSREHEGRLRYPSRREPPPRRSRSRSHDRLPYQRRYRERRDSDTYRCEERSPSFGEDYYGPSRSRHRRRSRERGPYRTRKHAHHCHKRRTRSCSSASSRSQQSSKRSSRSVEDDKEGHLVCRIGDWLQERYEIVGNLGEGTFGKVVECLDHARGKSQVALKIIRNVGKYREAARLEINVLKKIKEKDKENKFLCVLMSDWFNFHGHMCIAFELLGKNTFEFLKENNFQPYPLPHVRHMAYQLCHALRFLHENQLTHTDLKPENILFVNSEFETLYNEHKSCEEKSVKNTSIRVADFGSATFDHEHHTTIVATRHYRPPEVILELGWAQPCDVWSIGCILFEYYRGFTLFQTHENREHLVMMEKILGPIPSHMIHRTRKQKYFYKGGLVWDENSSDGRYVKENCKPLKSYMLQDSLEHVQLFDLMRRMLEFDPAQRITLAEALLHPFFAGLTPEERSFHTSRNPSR

As for `COc1cc2ncn(-c3cc(OCc4ccccc4C(F)(F)F)c(C(=O)N(C)C)s3)c2cc1OC`, the inhibition in assay [1] is 0.45%; in assay [2], 0.01%; in [3], 0.74%; in [4], 0.5%; in assay [5], 0.22%; in [6], -0.27%. Moreover, the inhibition in assay [7] is 2.19%; in [8] it was 0.04%; in [9], 1.19%; in assay [10], 0.03%; in [11] it was 1.99%; in assay [12] it was -1.93%. Besides, the inhibition is -0.02% in assay [13]; -0.52% in assay [14]; 2.66% in assay [15]; 1.07% in assay [16]; 2.1% in [17]; -1.73% in assay [18]. Also, the inhibition was 0.92% in assay [19] and -0.18% in assay [20].
For the molecule `CNC(=O)c1cccc(C#Cc2cncnc2Nc2ccc(OCc3cccc(F)c3)c(Cl)c2)c1`, the inhibition in [1] is -0.52%; in [2], -0.33%; in assay [3] it was 1.36%; in assay [4], 0.13%; in assay [5], 1%; in assay [6], 0.97%. In addition, the inhibition was 1.82% in [7]; 1.09% in assay [8]; 3.8% in assay [9]; 0.4% in [10]; 6.56% in assay [11]; 1.69% in [12]. Moreover, the inhibition in assay [13] is 4.07%; in assay [14], 1.01%; in assay [15], 4.65%; in [16] it was -2.46%; in assay [17], 1.25%; in [18] it was 1.53%. Besides, the inhibition in assay [19] came out at 0.6%; in assay [20] it was 2.46%.
For the molecule `c1ccc(COc2ccc(Nc3ncnc4ccc(-c5ccco5)cc34)cc2)cc1`, the inhibition in [1] was -0.29%; in assay [2], -1.32%; in assay [3] it was 3.87%; in [4] it was -0.39%; in assay [5] it was 0.34%; in [6], 0.31%. Also, the inhibition in assay [7] was -1.53%; in assay [8], 1.11%; in assay [9], 1.51%; in assay [10], 0.28%; in assay [11] it was 2.25%; in assay [12] it was -3.03%. For the same molecule, the inhibition in assay [13] is -3.68%; in assay [14], 0.31%; in assay [15] it was 1.89%; in assay [16], 1.39%; in [17] it was 1.07%; in [18] it was 2.65%. Besides, the inhibition in assay [19] is -3.36%; in [20] it was 0.95%.
On to `CNC(=O)c1cncc(/C=C/c2ccccc2Cl)c1`, for which the inhibition in assay [1] was 0.64%; in assay [2], -0.68%; in assay [3], 0.12%; in assay [4] it was -0.37%; in assay [5], 0.88%; in assay [6], 1.32%. Besides, the inhibition is 1.49% in assay [7]; 3.11% in [8]; 8.27% in assay [9]; 3.39% in assay [10]; 10% in assay [11]; 1.58% in assay [12]. For the same molecule, the inhibition in assay [13] was 2.44%; in assay [14] it was 0.63%; in assay [15], 1.63%; in assay [16], -1.14%; in assay [17], -1.36%; in [18], 0.37%. The inhibition in assay [19] is -1.68%; in assay [20], 0.99%.
Turning to `COC(=O)Nc1nc2ccc(S(=O)(=O)c3ccc(NC(=O)Nc4cc(C(F)(F)F)ccc4F)cc3)cc2[nH]1`, the inhibition worked out at 0.84% in [1]; 1.81% in assay [2]; 3.41% in assay [3]; 0.89% in assay [4]; 0.66% in [5]; 2.74% in assay [6]. For the same molecule, the inhibition in assay [7] was 3.12%; in assay [8], 2.8%; in [9], 7.37%; in [10] it was 0.8%; in assay [11] it was 7.61%; in [12], -0.95%. Moreover, the inhibition in assay [13] is 0.3%; in [14], -0.96%; in assay [15], 1.06%; in [16] it was 3.14%; in assay [17], 3.4%; in assay [18] it was 1.4%. Besides, the values for the inhibition in [19] and in assay [20] were 2.17% and 3%, respectively.
For the molecule `COc1cccc(-n2ncc3c(N/N=C/c4ccc(F)cc4)ncnc32)c1`, the inhibition in [1] was 6.29%; in assay [2], 6.93%; in assay [3], 24.2%; in assay [4], 4.09%; in assay [5] it was 16.3%; in [6], 5.25%. For the same molecule, the inhibition worked out at 18.8% in assay [7]; 64% in [8]; 87.7% in [9]; 54.6% in assay [10]; 83% in assay [11]; 11.9% in [12]. Further, the inhibition in assay [13] is 27.1%; in assay [14] it was 9.35%; in [15] it was 20.9%; in [16], 1.94%; in [17], 4.28%; in [18], 5.5%. Also, the inhibition in assay [19] is 2.32%; in [20], 2.41%.
Take `CC1=C(C(=O)Nc2cc(Cl)c3[nH]ncc3c2)C(c2ccc(C(F)(F)F)cc2)CC(=O)N1` (stereo not given): the inhibition is 1.64% in assay [1]; 1.66% in [2]; 2.44% in [3]; -1.21% in assay [4]; -0.06% in assay [5]; 2.57% in [6]. Besides, the inhibition is 2.68% in assay [7]; 0.24% in assay [8]; -1.53% in assay [9]; 0.14% in assay [10]; 2.19% in [11]; -0.91% in [12]. For the same molecule, the inhibition in [13] was -0.78%; in assay [14], -0.54%; in assay [15], 2.16%; in assay [16], 3.86%; in [17], 2.16%; in assay [18] it was 7.37%. The inhibition in [19] is 35.4%; in [20], 6.64%.

The values above are taken from ChEMBL document CHEMBL1961873, “Compounds: GSK PKIS; Assays: Nanosyn kinase panel” (2012).
